SMN2 splice up: increases expression of the SMN2 splice variant. HEK293 SMN2-luciferase splicing reporter, luminescence, 30-36 h. 210,000 compounds, 2.8% hits. AID 1458. Potency, µM (doses to about 46.1 µM), for inactives: at the top dose activity change, positive = activation, most hits filed as activators; also: % of control where 0% means no effect; nearly all actives have a fitted effect of over 55% in size
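HEK293 cells carry an SMN2 minigene-luciferase reporter in which exon 7 inclusion puts luciferase in frame. Cells were seeded at 2000 cells/well, attached for 10-12 hours, then exposed to compounds for 30-36 hours at 37C before ONE-Glo luminescence.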
FLuc counter: counter-screen for miR-21 project: firefly luciferase inhibitors or activators; 360,000 compounds, 6.9% hits; AID 588342; purified FLuc, Km substrates, luminescence inhibition; Potency, µM (doses to about 57.5 µM), for inactives: at the top dose activity change, negative = inhibition, actives largely listed as inhibitors; P08659;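 also: plate controls were vehicle for no effect and reference inhibitor for full effect; nearly all actives have a fitted effect of over 55% in size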
Target sequence (P08659 whole entry, looked up): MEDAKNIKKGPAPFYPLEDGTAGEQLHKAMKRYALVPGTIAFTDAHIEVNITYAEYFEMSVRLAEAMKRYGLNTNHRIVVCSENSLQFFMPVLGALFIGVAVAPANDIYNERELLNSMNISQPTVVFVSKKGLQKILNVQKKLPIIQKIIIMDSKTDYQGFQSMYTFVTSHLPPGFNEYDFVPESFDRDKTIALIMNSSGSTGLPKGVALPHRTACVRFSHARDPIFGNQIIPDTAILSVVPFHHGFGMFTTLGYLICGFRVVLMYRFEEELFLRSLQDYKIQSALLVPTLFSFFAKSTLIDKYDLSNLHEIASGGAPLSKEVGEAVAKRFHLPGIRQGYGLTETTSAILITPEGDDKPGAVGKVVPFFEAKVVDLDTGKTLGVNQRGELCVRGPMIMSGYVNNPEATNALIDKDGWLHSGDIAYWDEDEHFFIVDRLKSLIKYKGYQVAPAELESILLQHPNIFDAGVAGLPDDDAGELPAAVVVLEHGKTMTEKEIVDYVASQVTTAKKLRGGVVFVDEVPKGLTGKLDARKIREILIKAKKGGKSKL
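Purified P. pyralis luciferase (10nM final) with 10uM D-luciferin and 10uM ATP (Km levels) in 50mM Tris acetate pH 7.5, 10mM Mg acetate, 0.01% Tween-20, 0.05% BSA; qHTS 6-point titration, ~60 µM downward; luminescence read.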
ELG1 repair inh: blocks ELG1-dependent DNA repair in HEK293T cells; HEK293T ELG1-luciferase reporter, luminescence, 16 h; DNA damage induced by 5-fluorouridine; AID 504467; 330,000 compounds, 2.3% hits; Potency, µM (titrated, usually from 46.1 µM), without a hit: at the highest dose activity change, negative = inhibition, actives largely listed as inhibitors; also: % is scaled to controls: 0 for no effect and ±100 for the full control effect; nearly all actives have a fitted effect of over 55% in size
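Cells (2,000 per well) received 5-fluorouridine plus test compound or DMSO and were incubated 16 hr at 37 °C, 5% CO2. Luciferase activity was read by luminescence 30 min after ONE-Glo addition; signal suppression marked inhibition of damage-induced ELG1 function.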
ELG1 genotox: genotoxicity induction in ELG1-luciferase HEK293T cells; HEK293T ELG1-luciferase reporter, luminescence, 16 h; Potency, µM (doses to about 46 µM), without a hit: at the top dose activity change, positive = activation, hits mostly activators; AID 504466; 330,000 compounds, 1.3% hits; also: % of control where 0% means no effect; nearly all actives have a fitted effect of over 60% in size
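Genotoxicity was scored as increased ELG1-luciferase reporter signal, measured by ONE-Glo luminescence (30 min, room temperature). Compound or vehicle exposure of the HEK293T reporter cells lasted 16 hr at 37°C.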
NPC1 prom act: activates the NPC1 promoter. Huh7 NPC1 promoter luciferase reporter, 24 h. Potency, µM (doses to about 9.22 µM), without a hit: at the highest dose activation, actives largely listed as activators. 320,000 compounds, 2.4% hits; also: % of control where 0% means no effect; nearly all actives have a fitted effect of over 60% in size
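Cells: Huh7 expressing luciferase under the NPC1 promoter, 1500/well. Seeded 2 h, compound added, incubated 24 h at 37 °C. Luciferase reagent, 10 min ambient, then luminescence.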
Rab9 prom act: activators of Rab9 promoter | Huh7 Rab9 promoter-luciferase reporter, luminescence, 24 h | Potency, µM (highest dose often 9.22 µM), for inactives: top-dose activation, negative = inhibition, actives largely listed as activators | 320,000 compounds, 2.8% hits | AID 485297; also: % of control where 0% means no effect; nearly all actives have a fitted effect of over 60% in size
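Luminescence read-out: Huh7 cells stably expressing Rab9-luciferase, treated 24 h with compound at 37 °C, then lysed with luciferase reagent for 10 min at ambient before reading.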
* = called active by the depositor; ? = inconclusive; / = not tested or not shown; [ ] = another dose, or the depositor's remark. A selection: hits, their analogues and other compounds. The true share with any hit is near 9.4%. Calls follow the shape of the dose curve; as a rule, active = well fitted curve in the direction sought with a large enough effect; inconclusive = small, poorly fitted or top-dose-only effect, or another doubt; inactive = no such curve, though single readings can be large; an effect the other way counts as inactive or inconclusive. Potency is read from the fitted curve at half-maximal effect.

SMILES	SMN2 splice up	FLuc counter	ELG1 repair inh	ELG1 genotox	NPC1 prom act	Rab9 prom act
Cc1ccc2nc3c(c(N)c2c1)CCN3c1ccccc1	-47.5%	19µM*	10.9%	-0.3%	16.7%	1.8%
N/C(=N\N=C/c1ccc(F)cc1)N/N=C\c1ccc(F)cc1	/	6.01µM*	-2.0%	5.1%	-0.6%	-2.8%
Cc1ccc(NC(=O)Nc2ccon2)cc1Cl	/	19µM*	24.1%	2.9%	21.5%	23.4%
CC1CCCN(C(=O)c2cc3c(=O)n4ccccc4nc3s2)C1 (centres undefined)	/	16.9µM*	?	16.4µM*	?	?
CC(C)(C)c1ccc(/C=N/NC(=O)C2CCCC2)cc1	/	19µM*	?	?	?	?
Cc1[nH]c2ccccc2c1-c1nc2ccccc2[nH]1	16.0%	26.9µM*	?	?	23.6%	13.3%
O=C(NCCc1ccccc1)c1noc2c1CCCCC2	?	8.49µM*	?	?	2.51µM*	3.55µM*
CN(Cc1ccccc1)C(=O)c1ccc(NC(=O)Cc2cccc(NC(=O)C3CCN(C(=O)C4CCCC4)CC3)c2)cc1	/	-19.3%	10.3µM*	-3.3%	1.1%	-5.6%
O=C(c1ccc(Br)o1)N1CCN(c2ccc3nnc(-c4ccccc4)n3n2)CC1	131.4%	-1.2%	?	-31.5%	-1.5%	-2.5%
CCOc1ccc(OCc2ccc(C(=O)NN)o2)cc1	/	?	?	?	0.398µM*	?
CC(=O)N(C)c1nnc(-c2ccccn2)s1	20µM*	?	?	?	27.5%	15.0%
CC(C)Sc1ncnc2c1oc1ccccc12	10.3%	23.9µM*	?	3.0%	3.9%	17.5%
O=C(Nc1ccc(F)cc1F)C1CCN(S(=O)(=O)c2ccc3[nH]c(=O)ccc3c2)CC1	/	-0.1%	/	/	/	/
COc1ccc(S(=O)(=O)N(CCc2ccccc2)CC(=O)NCc2ccc(C)cc2)cc1	0.1%	-15.0%	/	/	/	/
COc1cccc(OC)c1C(=O)Nc1cccc(C(=O)Nc2cccc(C(=O)O)c2)c1	/	9.53µM*	-21.9%	-1.5%	7.3%	6.6%
CCNc1nc2ccccc2[nH]1	-18.5%	-1.4%	13.3%	0.6%	-4.4%	5.5%
Cc1ccc(Nc2nnc(SC3CCOC3=O)s2)cc1 (centres undefined)	13.9%	16.9µM*	3.0%	2.6%	6.5%	-3.0%
CCOc1ccc(CNC(=O)CCc2c(C)nn(-c3ccc(N4CCOCC4)nn3)c2C)cc1	/	1.9%	/	/	/	/
O=C(Nc1ccc(OCC(=O)N2CCN(S(=O)(=O)c3ccccc3)CC2)cc1)c1ccco1	22.1%	10.7µM*	-5.2%	-4.3%	3.4%	-0.8%
N#Cc1nc(-c2ccc(F)cc2)oc1NCCCn1ccnc1	26.7%	-17.2%	23.0%	7.3%	12.6%	26.0%
COc1ccc(/C=C/C(=O)NCCN=C2NS(=O)(=O)c3ccccc32)cc1	7.9%	15.1µM*	-18.9%	-4.7%	-1.6%	-9.5%
CCCCCCCc1cc2ccccc2c(=O)o1	17.9%	/	/	/	/	/
O=C(NCCc1ccccc1)c1ccc2c(=O)[nH]c3c(C(=O)NCC4CCCO4)sc(=S)n3c2c1 (centres undefined)	/	?	-11.8%	0.3%	3.0%	3.9%
Nc1nonc1-c1noc(N2CCOCC2)n1	-44.7%	-10.7%	?	6.4%	-0.4%	4.7%
Cn1c(NCCCCO)nc2c1c(=O)n(Cc1ccc(Cl)cc1)c(=O)n2C	4.1%	3.4%	/	/	/	/
SMILES	SMN2 splice up	FLuc counter	ELG1 repair inh	ELG1 genotox	NPC1 prom act	Rab9 prom act
COCC(=O)N1CCC[C@@]2(CCN(c3ccccc3)C2)C1	-3.8%	/	/	/	/	/
Cc1csc(NC(=O)Nc2cccc(Cl)c2)n1	11.2µM*	5.36µM*	?	?	?	?
COC(=O)c1ccccc1NC(=O)CSc1nc(-c2ccccc2)cc(C(F)(F)F)n1	3.3%	-7.1%	/	/	/	/
COC(=O)CC(=O)CSc1nc2c(cc1C#N)CCCCC2	?	5.36µM*	?	?	21.6%	?
CCS(=O)(=O)c1ccc2oc(Nc3ccccc3Cl)nc2c1	/	9.53µM*	?	5.17µM*	1.58µM*	0.631µM*
O=C(NC1CCCCC1)c1noc2c1CCCCC2	12.6µM*	9.53µM*	?	9.2µM*	2.24µM*	2.51µM*
CC1C(O)=C(c2nc3ccccc3[nH]2)C(=N)N1c1ccccc1 (centres undefined)	25.6%	16.9µM*	?	?	25.6%	20.8%
O=C(OCC(=O)N1CCCCC1)c1c[nH]c2ccccc12	/	16.9µM*	?	?	24.3%	?
N#C/C(=C\c1ccncc1)c1nc2ccccc2[nH]1	17.5%	?	13.7%	-0.4%	4.3%	-2.0%
CCc1ccc(CN(Cc2ccco2)c2cnc(S(C)(=O)=O)nc2C(=O)Nc2ccccc2Cl)cc1	/	-1.3%	/	/	/	/
O=C(/C=C/c1c[nH]c2ccccc12)c1cccc2ccccc12	27.0%	?	1.4%	1.6%	11.2%	13.1%
CC(C)C[C@@H](CC(=O)N[C@@H](CCCN)CC(=O)N[C@@H]1CCCC[C@H]1C(=O)N[C@H](CC(=O)N[C@@H](CCC(=O)O)CC(=O)O)CC(C)C)NC(=O)[C@@H]1CCCC[C@H]1N	5.5%	/	/	/	/	/
COc1ccc2oc(=O)c(-c3nc(-c4cc(OC)c(OC)c(OC)c4)no3)cc2c1	/	1.0%	/	/	/	/
Cc1ccc(NC(=O)CCc2c(C)nn(-c3ccc(N4CCCCC4)nn3)c2C)cc1F	/	3.38µM*	?	?	2µM*	3.98µM*
Cc1ccc(C)c(OCc2nnc(N)s2)c1	12.1%	-15.7%	?	-0.3%	0.1%	-2.5%
CCc1ccc2occ(CC(=O)Nc3c(C(=O)c4ccc(F)cc4)oc4ccccc34)c2c1	2.3%	-5.2%	/	/	/	/
Cc1ccc2c(c1)N(C(=O)N1CCC(C(=O)NCc3ccccc3F)CC1)CC(C)O2 (centres undefined)	/	-6.4%	/	/	/	/
CCOc1ccc2nc(SCCNS(=O)(=O)c3ccccc3)sc2c1	-42.5%	?	?	0.7%	-0.7%	0.5%
O=C(Cn1nc(N2CCN(c3ccccc3)CC2)ccc1=O)NCc1ccccc1F	/	-9.2%	/	/	/	/
CCOc1ccc(CCNC(=O)c2ccc3c(=O)[nH]c4c(C(=O)NC(C)C)sc(=S)n4c3c2)cc1	/	16.9µM*	?	-13.1%	1.9%	-0.1%
O=C(Nc1cccnc1)Nc1cc(Cl)cc(Cl)c1	/	?	-10.3%	-5.3%	-9.5%	-5.6%
O=C(NCC1COc2ccccc2O1)c1cc2ccccc2o1 (centres undefined)	22.9%	13.5µM*	?	15.9%	7.6%	5.7%

Compound activity (PubChem BioAssay)
